In PubChem BioAssay:

Molecular target: Pro-neuregulin-1, membrane-bound isoform (Homo sapiens) (UniProt Q02297)
Experiment: small molecules binding neuregulin-1 protein – biochemical, small-molecule microarray, fluorescence 635/667, psychiatric disease protein project, primary screen (AID 1075);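 note: score combines 667 nm spot fluorescence with signal to noise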
Conditions: NRG1 binding, 635 nm fluorescence, higher = more signal

Chain of Pro-neuregulin-1, membrane-bound isoform (Homo sapiens) (Q02297 whole entry, looked up, canonical isoform): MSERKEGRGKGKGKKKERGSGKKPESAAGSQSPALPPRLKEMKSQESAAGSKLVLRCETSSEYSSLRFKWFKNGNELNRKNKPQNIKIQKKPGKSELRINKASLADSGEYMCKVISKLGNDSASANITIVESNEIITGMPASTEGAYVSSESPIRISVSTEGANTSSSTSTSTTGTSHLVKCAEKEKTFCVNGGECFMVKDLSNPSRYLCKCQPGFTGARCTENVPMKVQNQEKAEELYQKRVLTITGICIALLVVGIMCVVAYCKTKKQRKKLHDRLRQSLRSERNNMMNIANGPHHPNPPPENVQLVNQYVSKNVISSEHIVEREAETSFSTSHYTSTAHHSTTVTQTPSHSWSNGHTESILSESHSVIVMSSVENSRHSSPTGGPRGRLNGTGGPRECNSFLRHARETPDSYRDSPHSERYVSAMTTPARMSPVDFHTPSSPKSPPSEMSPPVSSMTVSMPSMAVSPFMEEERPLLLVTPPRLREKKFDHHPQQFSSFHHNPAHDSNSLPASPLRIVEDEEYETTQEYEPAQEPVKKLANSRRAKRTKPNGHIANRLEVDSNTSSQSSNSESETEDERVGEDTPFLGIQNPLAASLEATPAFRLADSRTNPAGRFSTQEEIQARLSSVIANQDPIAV

SMILES	composite z-score
CC(C)NC(=O)[C@@]1(Cc2ccccc2I)c2ccccc2C(=O)N(Cc2ccccc2C(F)(F)F)[C@H]1c1ccc(CO)cc1	1.71
COC(=O)[C@@]1(Cc2ccc(OC)cc2)[C@H]2c3cc(C(=O)N(C)C)n(Cc4cc(F)c(F)c(F)c4)c3C[C@H]2CN1C(=O)c1ccccc1	1.81
O=C1N(CCS(=O)(=O)c2ccccc2)Cc2ccccc2C[C@@]12COC(c1ccc(OCCCO)cc1)=N2	1.02
Cc1ccc(S[C@]2(C(=O)O)CC(=O)N(Cc3ccccc3C(F)(F)F)[C@@H]2c2ccc(CO)cc2)cc1	-0.343
O=C1N(CCS(=O)(=O)c2ccccc2)c2ccccc2[C@H]2OC(c3ccc(OCCCO)cc3)=N[C@@]12CCS(=O)(=O)c1ccccc1	1.38
CC(C)C(CO)N1C(=O)[C@@H]2[C@H]3C(=O)OCC=C[C@H]3OC23C=CCN(CCN2CCOCC2)C(=O)[C@@H]13 (stereo partly drawn)	0.0853
CC(C)(C)OC(=O)CC[C@@]1(C(=O)N2CCCCC2)N=C(c2ccc(OCCCO)cc2)O[C@@H]1c1ccccc1N=[N+]=[N-]	1.89
CCCCCCC#C[Si](O[C@H](c1ccccc1)c1cn(Cc2cccc(Cl)c2)nn1)(C(C)C)C(C)C	0.485
C=CCOC(=O)[C@@H]1[C@H]2C(=O)O[C@H](c3ccccc3)[C@H](c3ccccc3)N2[C@H](c2ccc(OCCOC(=O)[C@@H]3C[C@@H]4C(=O)N5CCC[C@H]5C(=O)N4[C@@H]3c3cccc(OCCO)c3)cc2)[C@@]12C(=O)Nc1ccc(I)cc12	0.311
C=CCC(OC(C)=O)[C@@H]1[C@@H](N(Cc2cccc3ccccc23)C(=O)Cc2ccc(F)cc2)c2cc(OCCCO)ccc2N1C(=O)Cc1ccc(OC)cc1 (stereo partly drawn)	-0.418
CO[C@H]1O[C@H](CO)[C@@H](OC(=O)Nc2ccc(C(F)(F)F)cc2)[C@H](OC(=O)Nc2ccccc2)[C@H]1OC(=O)Nc1ccccc1	1.72
C=C(COC)C(=O)CC[C@H](OC(=O)c1ccccc1-c1ccccc1C(=O)O)c1ccc(CO)o1	0.844
CC(C)CNC(=O)[C@@]1(C)c2ccccc2C(=O)N(Cc2ccccc2)[C@H]1c1ccc(CO)cc1	0.839
CCC[C@@H]1C[C@@]1(CCC)[C@@H](NC(=O)c1ccco1)c1ccc(Cl)cc1	-0.656
[N-]=[N+]=NCc1ccccc1[C@H]1OC(c2ccc(OCCCO)cc2)=N[C@@]1(Cc1ccccc1)C(N)=O	1.36
COc1ccc([Si](C)(C)[C@H]2[C@H](CCO)O[C@@]3(C(=O)N(Cc4cccc(N5CCOC5=O)c4)c4ccccc43)[C@@H]2C)cc1	0.843
C[N+](C)(C)CCCC[C@@H]1NC(=O)[C@@H]2C[C@H](C(=O)NCCCCCNC(=O)CS)[C@H](c3cccc(OCCO)c3)N2C1=O	0.634
COCCOC(=O)N1C(=O)[C@@]2(c3cc(C#CC4(O)CCCCCC4)ccc31)[C@H](C(=O)NC[C@H](O)c1ccccc1)[C@H]1C(=O)O[C@H](c3ccccc3)[C@H](c3ccccc3)N1[C@@H]2c1ccc(OCCO)cc1	0.985
COc1cccc(C)c1NC(=O)O[C@H]1[C@H](OC(=O)Nc2ccccc2)[C@H](OC(=O)Nc2ccccc2)[C@@H](OC)O[C@@H]1CO	1.64
COC(=O)[C@@]1(Cc2ccccc2)[C@H]2c3cc(C(=O)N4CCCC4)n(Cc4ccccc4)c3C[C@H]2CN1C(=O)c1ccccc1	1.6
COc1cc2c(cc1OC)CN(C(=O)[C@@H]1[C@H]3C(=O)O[C@H](c4ccccc4)[C@H](c4ccccc4)N3[C@H](c3ccc(OCCO)cc3)[C@@]13C(=O)Nc1ccc(C#CCCO)cc13)CC2	1.58
COc1ccc([Si](C)(C)[C@@H]2[C@@H](CC(=O)N(CCO)Cc3ccccc3)O[C@]3(C(=O)N(C)c4c(Br)cc(C)cc43)[C@H]2C)cc1	0.679
COC(=O)[C@@]1(Cc2ccccc2)[C@H]2c3cc(C(=O)N4CCCC4)n(Cc4ccc(OC(F)(F)F)cc4)c3C[C@H]2CN1C(=O)c1ccccc1	1.62

System: Neuregulin-1 EGF-like domain
Experiment: small molecules binding NRG1 EGF domain – biochemical, small-molecule microarray, 635 nm fluorescence, primary screen (AID 1081);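 note: binding of the protein to compounds printed on small-molecule microarray slides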
Conditions: higher = more signal

SMILES	composite z-score
COCCCNC(=O)[C@@]1(Cc2ccccc2)COC(c2ccc(OCCCO)cc2)=N1	0.99
COC(=O)[C@]1(Cc2ccccc2CN=[N+]=[N-])N=C(c2ccc(OCCCO)cc2)O[C@@H]1c1ccccc1CN=[N+]=[N-]	1.28
O=C1NC(=O)C2C1C=CC(C(O)c1ccc(-c3ccccc3)s1)N2Nc1ccccn1 (stereo not drawn)	0.988
C=C(C(=O)CC[C@H](OC(=O)c1cccnc1)c1ccc(OCCO)cc1)C(C)C	1.2
Cc1ccc(N2C(=O)c3ccccc3[C@](C)(C(=O)NC(C)C)[C@@H]2c2ccc(CO)cc2)nc1	0.787
CCCCC=C[C@@H](NC(=O)CCc1ccccc1)c1ccccc1	1.24
C=CCC(OC(C)=O)[C@@H]1[C@@H](N(Cc2cccc3ccccc23)C(=O)c2ccc(C)cc2)c2cc(OCCCO)ccc2N1C(=O)c1ccc2ccccc2c1 (stereo partly drawn)	-0.163
C[C@]12C(=O)N(CCCCCO)[C@@H]3C(=O)N(c4ccc(Cl)cc4)CC=CC31O[C@@H]1/C=C\CCCOC(=O)C12 (stereo partly drawn)	0.655
O=C1c2ccccc2[C@](Cc2ccccc2I)(C(=O)NCC(F)(F)F)[C@H](c2ccc(CO)cc2)N1Cc1ccccc1	1.21
O=C(O)[C@@]1(Cc2ccccc2)COC(c2ccc(OCCCO)cc2)=N1	1.2
COCCCNC(=O)[C@]1(Cc2ccccc2)N=C(c2ccc(OCCCO)cc2)O[C@@H]1c1ccccc1N=[N+]=[N-]	1.2
COCCOC(=O)N1C(=O)[C@@]2(c3cc(C#Cc4ccc(OC)cc4)ccc31)[C@H](C(=O)N1CCc3cc(OC)c(OC)cc3C1)[C@H]1C(=O)O[C@H](c3ccccc3)[C@H](c3ccccc3)N1[C@@H]2c1ccc(OCCO)cc1	1.16
CC(C)NC(=O)[C@@]1(Cc2ccccc2I)c2ccccc2C(=O)N(Cc2ccccc2C(F)(F)F)[C@H]1c1ccc(CO)cc1	1.21
COC(=O)[C@@]1(Cc2ccc(OC)cc2)[C@H]2c3cc(C(=O)N(C)C)n(Cc4cc(F)c(F)c(F)c4)c3C[C@H]2CN1C(=O)c1ccccc1	1.08
O=C1N(CCS(=O)(=O)c2ccccc2)Cc2ccccc2C[C@@]12COC(c1ccc(OCCCO)cc1)=N2	1.35
Cc1ccc(S[C@]2(C(=O)O)CC(=O)N(Cc3ccccc3C(F)(F)F)[C@@H]2c2ccc(CO)cc2)cc1	0.508
O=C1N(CCS(=O)(=O)c2ccccc2)c2ccccc2[C@H]2OC(c3ccc(OCCCO)cc3)=N[C@@]12CCS(=O)(=O)c1ccccc1	1.36
CC(C)C(CO)N1C(=O)[C@@H]2[C@H]3C(=O)OCC=C[C@H]3OC23C=CCN(CCN2CCOCC2)C(=O)[C@@H]13 (stereo partly drawn)	-0.428

SMILES	composite z-score
CC(C)(C)OC(=O)CC[C@@]1(C(=O)N2CCCCC2)N=C(c2ccc(OCCCO)cc2)O[C@@H]1c1ccccc1N=[N+]=[N-]	1.41
CCCCCCC#C[Si](O[C@H](c1ccccc1)c1cn(Cc2cccc(Cl)c2)nn1)(C(C)C)C(C)C	0.382
C=CCOC(=O)[C@@H]1[C@H]2C(=O)O[C@H](c3ccccc3)[C@H](c3ccccc3)N2[C@H](c2ccc(OCCOC(=O)[C@@H]3C[C@@H]4C(=O)N5CCC[C@H]5C(=O)N4[C@@H]3c3cccc(OCCO)c3)cc2)[C@@]12C(=O)Nc1ccc(I)cc12	1.17
C=CCC(OC(C)=O)[C@@H]1[C@@H](N(Cc2cccc3ccccc23)C(=O)Cc2ccc(F)cc2)c2cc(OCCCO)ccc2N1C(=O)Cc1ccc(OC)cc1 (stereo partly drawn)	-0.424
CO[C@H]1O[C@H](CO)[C@@H](OC(=O)Nc2ccc(C(F)(F)F)cc2)[C@H](OC(=O)Nc2ccccc2)[C@H]1OC(=O)Nc1ccccc1	1.3
C=C(COC)C(=O)CC[C@H](OC(=O)c1ccccc1-c1ccccc1C(=O)O)c1ccc(CO)o1	1.33
CC(C)CNC(=O)[C@@]1(C)c2ccccc2C(=O)N(Cc2ccccc2)[C@H]1c1ccc(CO)cc1	0.614
CCC[C@@H]1C[C@@]1(CCC)[C@@H](NC(=O)c1ccco1)c1ccc(Cl)cc1	-1.26
[N-]=[N+]=NCc1ccccc1[C@H]1OC(c2ccc(OCCCO)cc2)=N[C@@]1(Cc1ccccc1)C(N)=O	1.1
COc1ccc([Si](C)(C)[C@H]2[C@H](CCO)O[C@@]3(C(=O)N(Cc4cccc(N5CCOC5=O)c4)c4ccccc43)[C@@H]2C)cc1	0.783
C[N+](C)(C)CCCC[C@@H]1NC(=O)[C@@H]2C[C@H](C(=O)NCCCCCNC(=O)CS)[C@H](c3cccc(OCCO)c3)N2C1=O	1.21
COCCOC(=O)N1C(=O)[C@@]2(c3cc(C#CC4(O)CCCCCC4)ccc31)[C@H](C(=O)NC[C@H](O)c1ccccc1)[C@H]1C(=O)O[C@H](c3ccccc3)[C@H](c3ccccc3)N1[C@@H]2c1ccc(OCCO)cc1	1.14
COc1cccc(C)c1NC(=O)O[C@H]1[C@H](OC(=O)Nc2ccccc2)[C@H](OC(=O)Nc2ccccc2)[C@@H](OC)O[C@@H]1CO	1.22
COC(=O)[C@@]1(Cc2ccccc2)[C@H]2c3cc(C(=O)N4CCCC4)n(Cc4ccccc4)c3C[C@H]2CN1C(=O)c1ccccc1	1.01
COc1cc2c(cc1OC)CN(C(=O)[C@@H]1[C@H]3C(=O)O[C@H](c4ccccc4)[C@H](c4ccccc4)N3[C@H](c3ccc(OCCO)cc3)[C@@]13C(=O)Nc1ccc(C#CCCO)cc13)CC2	1.27
COc1ccc([Si](C)(C)[C@@H]2[C@@H](CC(=O)N(CCO)Cc3ccccc3)O[C@]3(C(=O)N(C)c4c(Br)cc(C)cc43)[C@H]2C)cc1	0.508
COC(=O)[C@@]1(Cc2ccccc2)[C@H]2c3cc(C(=O)N4CCCC4)n(Cc4ccc(OC(F)(F)F)cc4)c3C[C@H]2CN1C(=O)c1ccccc1	1.18
